# From PubChem BioAssay (Tox21)
# Records with an inconclusive call do not appear. Where a call stands in place of a potency, no number is given. A number with no mark means an inactive call. Active and inactive are the calls of the source. Calls come from the whole dose curve; as a rule, active = well fitted curve in the direction sought with a large enough effect in the repeat runs; inconclusive = weak or mixed curves; inactive = no such curve, though single readings can be large; an effect the other way counts as inactive or inconclusive.
# Experiments:
# [1] = target: Voltage-gated inwardly rectifying potassium channel KCNH2 (Homo sapiens) (UniProt Q12809); assay: Human Ether-a-go-go-Related Gene (hERG) channel small molecule antagonists: fluorescence cell-based qHTS assay (AID 1671200);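 note: hERG-expressing U2OS cells given a thallium stimulus after FluxOR II dye loading; series mostly up to about 77 µM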
# Procedure, shortened: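 Thallium served as the potassium surrogate; its influx into dye-loaded U2OS cells carrying the channel was measured by fluorescence over 2 min.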
# [2] = target: Cytochrome P450 3A4 (Homo sapiens) (UniProt P08684); assay: Cytochrome P450 Family 3 Subfamily A Member 4 (CYP3A4) small molecule antagonists: luciferase reporter qHTS assay (AID 1671201); note: potency is the fitted concentration of half-maximal effect; for activity change, negative = inhibition: series mostly up to about 120 µM
# Procedure, shortened: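 Relative luminescence units after 20 min with luciferin detection reagent served as read-out. Beforehand, CYP3A4 turned over a proluciferin substrate for 1 h at room temperature with NADPH regeneration, following 10 min compound preincubation.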
# Note: nearly all actives have a fitted effect of over 50% in size.
# Sequence of Cytochrome P450 3A4 (Homo sapiens) (P08684 whole entry, looked up): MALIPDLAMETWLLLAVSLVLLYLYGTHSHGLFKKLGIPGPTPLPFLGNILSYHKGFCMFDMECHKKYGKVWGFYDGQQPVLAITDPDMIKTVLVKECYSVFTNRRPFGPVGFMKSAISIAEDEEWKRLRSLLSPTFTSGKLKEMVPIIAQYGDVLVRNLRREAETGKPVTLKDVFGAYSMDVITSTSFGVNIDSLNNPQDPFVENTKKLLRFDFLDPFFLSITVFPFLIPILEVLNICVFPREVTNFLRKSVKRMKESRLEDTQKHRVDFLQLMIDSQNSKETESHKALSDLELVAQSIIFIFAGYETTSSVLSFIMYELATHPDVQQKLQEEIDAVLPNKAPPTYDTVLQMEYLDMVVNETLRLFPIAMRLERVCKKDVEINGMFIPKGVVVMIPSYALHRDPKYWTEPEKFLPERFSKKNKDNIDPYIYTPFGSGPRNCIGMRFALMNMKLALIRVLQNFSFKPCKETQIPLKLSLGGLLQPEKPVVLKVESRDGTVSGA
# Sequence of Voltage-gated inwardly rectifying potassium channel KCNH2 (Homo sapiens) (Q12809 whole entry, looked up): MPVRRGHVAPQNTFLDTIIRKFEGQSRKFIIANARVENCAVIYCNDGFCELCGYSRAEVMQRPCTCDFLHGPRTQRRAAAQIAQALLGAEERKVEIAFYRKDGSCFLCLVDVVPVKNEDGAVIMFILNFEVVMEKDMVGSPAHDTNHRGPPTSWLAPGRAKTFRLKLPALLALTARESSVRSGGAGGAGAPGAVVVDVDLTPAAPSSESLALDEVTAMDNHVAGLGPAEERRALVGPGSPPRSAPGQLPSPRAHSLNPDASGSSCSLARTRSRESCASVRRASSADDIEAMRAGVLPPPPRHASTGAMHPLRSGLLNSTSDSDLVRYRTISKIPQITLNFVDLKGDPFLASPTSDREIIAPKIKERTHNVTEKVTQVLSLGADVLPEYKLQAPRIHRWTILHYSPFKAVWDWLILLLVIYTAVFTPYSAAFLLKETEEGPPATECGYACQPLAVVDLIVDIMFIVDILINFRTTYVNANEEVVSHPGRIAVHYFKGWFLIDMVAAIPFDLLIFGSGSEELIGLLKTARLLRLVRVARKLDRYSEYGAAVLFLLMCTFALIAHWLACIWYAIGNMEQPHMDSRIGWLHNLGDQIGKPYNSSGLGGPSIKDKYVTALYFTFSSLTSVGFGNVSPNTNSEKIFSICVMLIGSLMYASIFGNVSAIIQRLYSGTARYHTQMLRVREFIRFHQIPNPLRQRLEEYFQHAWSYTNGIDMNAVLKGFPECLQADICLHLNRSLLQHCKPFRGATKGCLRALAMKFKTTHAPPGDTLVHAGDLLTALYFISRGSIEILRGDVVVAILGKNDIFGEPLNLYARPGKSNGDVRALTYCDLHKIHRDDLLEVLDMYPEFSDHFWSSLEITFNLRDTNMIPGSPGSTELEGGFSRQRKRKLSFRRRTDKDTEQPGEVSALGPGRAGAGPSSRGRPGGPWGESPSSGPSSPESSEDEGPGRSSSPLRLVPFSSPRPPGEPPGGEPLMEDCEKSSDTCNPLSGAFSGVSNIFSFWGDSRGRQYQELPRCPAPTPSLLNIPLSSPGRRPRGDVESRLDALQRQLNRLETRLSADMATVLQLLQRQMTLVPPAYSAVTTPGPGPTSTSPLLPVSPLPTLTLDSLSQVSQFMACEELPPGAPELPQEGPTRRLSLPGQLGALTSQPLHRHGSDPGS
structure (smiles),measurement,setting,value
Cc1ccc(C)cc1,Potency,[1],inactive
same,Potency,[2],inactive
COc1cccc2c1C(=O)c1c(O)c3c(c(O)c1C2=O)C[C@@](O)(C(C)=O)C[C@@H]3O[C@H]1C[C@H](N)[C@H](O)[C@H](C)O1,Potency,[1],inactive
O=C(O)O,"activity change, negative = inhibition",[1],0.334% [at 6.97 µM]
same,"activity change, negative = inhibition",[2],0.224% [at 10.5 µM]
Cc1c(C)c2c(c(C)c1OC(=O)c1cccnc1)CC[C@@](C)(CCC[C@H](C)CCC[C@H](C)CCCC(C)C)O2,Potency,[1],inactive
same,Potency,[2],inactive
OC1CCCc2ccccc21 (centres undefined),Potency,[1],inactive
same,Potency,[2],inactive
CCC(COC(=O)CCS)(COC(=O)CCS)COC(=O)CCS,Potency,[2],3.56 µM (active)
CC(C)OC(=O)C(O)(CC(=O)O)CC(=O)O,Potency,[1],inactive
same,Potency,[2],inactive
COC(C)=O,Potency,[1],inactive
same,Potency,[2],inactive
